Results reported in PubChem BioAssay (NCI).
Where “and” joins values, the source holds several entries; their conditions need not be identical. Identical values can stand only once. The panel holds about 83,000 compounds, 20% with a hit somewhere; the sample as a whole holds those more often.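 96-well plates, one dose, 48 hours. Percent growth reported; active if below 10.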 Calls of active or inactive are those of the source.

Test system: HL-60(TB) leukemia
Assay: NCI-60 one-dose screen, 48 h (100 = growth as untreated, 0 = no growth, -100 = all killed)
Settings: 10 µM unless noted

| SMILES | growth |
| --- | --- |
| Cc1cc(C)c2c(-c3nnc(N)s3)cc(=O)oc2c1 | 98% (inactive) |
| CCOc1ccc(NC(=O)CSc2oc(-c3ccccc3)nc2S(=O)(=O)c2ccc(F)cc2)cc1 | 65.2% (inactive) |
| Cc1ccc(Nc2nc(N)c3ccccc3n2)cc1Cl | 78.2% (inactive) |
| COc1ccc(C(=O)NC(=O)Nc2cc3c(cc2F)/C(=C/c2[nH]c(C)c(CCC(=O)O)c2C)C(=O)N3)c(F)c1 | 20.9% (inactive) |
| CC(C)NCC(O)c1ccc(O)c(O)c1 (stereo unspecified) | 85.3% (inactive) and 82.1% (inactive) and 95.3% (inactive) |
| CC(C)c1cc(CNc2nc(Nc3cc(C4CC4)[nH]n3)cc(N3CCN(C)CC3)n2)on1 | -32.9% (active) |
| O=C1CSC(=S)N1Cc1cccnc1 | 13.8% (inactive) |
| COc1cc(NC(=O)COc2ccccc2)c(C(N)=O)cc1OC | -11.7% (active) |
| N#Cc1c(-c2ccccc2)cc(-c2ccccc2)n(CCCCCC(=O)Nc2ccccc2N)c1=O | 2.68% (active) |
| Nc1c2c(nc3ccc(Br)cc13)CC(c1ccccc1)CC2=O (stereo unspecified) | 10.7% (inactive) |
| O=C1C=C(Nc2ccccc2)c2ccccc2C1=O | 79.5% (inactive) and 101% (inactive) |
| CC(=O)OCC(=O)[C@@]1(O)CC[C@H]2[C@@H]3CC[C@@H]4C[C@H](O)CC[C@]4(C)[C@H]3C(=O)C[C@@]21C | 94% (inactive) |
| COc1cc2c(Nc3ccc(Cl)c(Cl)c3F)ncnc2cc1OCC1C[C@@H]2CN(C)C[C@@H]2C1 (stereo partly specified) | -53.2% (active) and 41.1% (inactive) |
| Cn1cnc([N+](=O)[O-])c1S(=O)(=O)Oc1cccc2ccccc12 | 4.37% (active) |
| CC1(c2ccccc2O)NN=C(/N=C/c2cccc([N+](=O)[O-])c2)N1C(Cc1c[nH]c2ccccc12)C(=O)O (stereo unspecified) | 120% (inactive) |
| COc1cc2cc(Oc3ccc(NC(=O)c4cccc(C(F)(F)F)c4)cc3)c(C)nc2cc1OC | 27.8% (inactive) |
| N=C1C(c2nc(-c3ccc(Br)cc3)cs2)=C(O)CN1CC1CCCO1 (stereo unspecified) | 98.3% (inactive) |
| CCN(CC)c1ccc(NC(C(=O)c2ccccc2)c2ccccc2)cc1 (stereo unspecified) | 65.5% (inactive) |

| SMILES | growth |
| --- | --- |
| N#CC1CCc2c(c(-c3cn[nH]c3C(F)(F)F)nc3c(F)cc4[nH]ncc4c23)C1 (stereo unspecified) | 47% (inactive) |
| COc1cnc2c(c1)C(=O)c1c-2n(CCCN2CCN(C)CC2)c(=O)c2cc([N+](=O)[O-])ccc12 | -54% (active) |
| Cc1nn(-c2ccccc2)c(N2CCOCC2)c1-c1nc2ccc([N+](=O)[O-])cc2[nH]1 | 77.1% (inactive) |
| Cc1ccc(-c2nc3ccc(Cl)cc3c(=O)n2N2C(=O)CSC2c2ccccc2Cl)cc1 (stereo unspecified) | 97.1% (inactive) |
| Cc1cc(Cl)nc(N(CCNc2ccnc3cc(Cl)ccc23)Cc2ccco2)n1 | -47.7% (active) |
| N#Cc1c(Nc2ccccc2)nn2cc(-c3nc4ccccc4s3)c(N)nc12 | 100% (inactive) |
| Cc1ncc(C(=O)Nc2ccc(CN3CCN(C)CC3)c(C(F)(F)F)c2)cc1C#Cc1cnc(NC2CC2)c2ncccc12 | 34.1% (inactive) |
| OCCN1CCN(CCCN2c3ccccc3Sc3ccc(Cl)cc32)CC1 | 85.8% (inactive) and 73.9% (inactive) |
| [2H]C1([2H])[C@H](C)O[C@H](C)C([2H])([2H])N1c1ccc(NC(=O)c2cccc(-c3ccc(OC(F)(F)F)cc3)c2C)cn1 | 56.3% (inactive) |
| COc1ccc(-c2nc3sccn3c2/C=C/C(=O)c2ccc3c(c2)OCO3)cc1 | 79.6% (inactive) |
| NS(=O)(=O)c1cnccc1Oc1cccc2cccnc12 | 89.5% (inactive) |
| CS(=O)(=O)OCCN(CCOS(C)(=O)=O)c1ccc(/C=N/Nc2ccc([N+](=O)[O-])cc2[N+](=O)[O-])cc1 | 71.6% (inactive) |
| N#Cc1c(NC(=O)c2ccco2)[n+]([O-])c2ccccc2[n+]1[O-] | 81.4% (inactive) |
| NS(=O)(=O)c1cc2c(cc1Cl)NC(C(Cl)Cl)NS2(=O)=O (stereo unspecified) | 91.5% (inactive) and 105% (inactive) |
| Cc1cc(N(CCCNc2ccnc3cc(Cl)ccc23)Cc2ccco2)nc(N2CCOCC2)n1 | 45.5% (inactive) |
| O=C1/C(=C/c2cccc(O)c2)COc2ccc(O)cc21 | 52.1% (inactive) |
| Nc1ncncc1-c1ccc(F)cc1 | 103% (inactive) |
| COc1cc(C2CC(c3cccc(Nc4ccncc4)c3)=NN2c2ccc(Cl)cc2)cc(OC)c1OC (stereo unspecified) | -45.2% (active) |
